From the supplement of paper PMC11732987, “Enantioselective OTUD7B fragment discovery through chemoproteomics screening and high-throughput optimisation” (Communications Chemistry, 2025)

Molecular target: ATXN3 (UniProt P54252)
Assay: log2 ratio of Biotin-Ahx-Ub-VS probe labelling (fragment/DMSO); higher = less target engagement (more negative = stronger competition), active = hit call of the paper (q ≤ 0.05, log2 ratio ≤ -1)
Conditions: compound concentration: 200 uM; treatment time: 3 h
How it was run: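 The table lists average log2 ratios of fragment over vehicle, from an unpaired t-test on global-median-normalised Spectronaut label-free quantities. Proteins with ≥2 unique peptides were used. Samples were HEK293T lysate (495 µg) treated in triplicate with fragment at 200 µM or vehicle for 3 h, then with Biotin-Ahx-Ub-VS (0.5 µM final) for 1 h, with labelled DUBs NeutrAvidin-enriched and run by diaPASEF LC-MS/MS.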

Sequence of ATXN3 (P54252 whole entry, the tested form may be a part): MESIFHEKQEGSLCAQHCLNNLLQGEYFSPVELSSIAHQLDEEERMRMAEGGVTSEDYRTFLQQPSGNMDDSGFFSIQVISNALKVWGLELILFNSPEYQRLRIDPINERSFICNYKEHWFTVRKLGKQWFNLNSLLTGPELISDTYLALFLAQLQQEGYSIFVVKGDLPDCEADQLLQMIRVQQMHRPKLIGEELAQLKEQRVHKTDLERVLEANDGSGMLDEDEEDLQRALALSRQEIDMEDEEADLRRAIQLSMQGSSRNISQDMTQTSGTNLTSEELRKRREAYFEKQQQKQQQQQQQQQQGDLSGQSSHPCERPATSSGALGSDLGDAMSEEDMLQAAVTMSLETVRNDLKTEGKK

log2 ratio of Biotin-Ahx-Ub-VS probe labelling, inactive:
Cc1cccc2nc(CCNC(=O)CCl)cn12.Cl -0.436
Cc1cccnc1NC(=O)C1CCN(C(=O)CCl)CC1.Cl -0.281
COc1cccc(CN(C)C(=O)CCl)c1 -0.781
Cl.O=C(CCl)NCCN1CCc2ccccc21 -0.887
O=C(CCl)N1CCC(c2nc3ccccc3o2)CC1 -0.627
O=C(CCl)NC1CCC(C(F)(F)F)CC1 (stereo unspecified) -0.373
Cc1nc(CNC(=O)CCl)c2ccccn12.Cl -0.101
O=C(CCl)NC1CCS(=O)(=O)c2ccccc21 (stereo unspecified) -0.496
O=C(CCl)N1CCC(=C(F)CO)C1 -0.106
O=C(CCl)Nc1cccc2ncccc12 0.14
O=C(CCl)Nc1cccc(C(=O)N2CCSCC2)c1 -0.874
